Bioassay records (PubChem BioAssay)
Most compounds without a hit are left out; they make up all but 5.7% or so of the library.
hcDAF12 agonist – activators of H. contortus DAF-12 nuclear receptor. 1.4% of 370,000 active. activation, % at 6.8 µM. HEK293 hcDAF-12 lit1-tk-luc reporter, luminescence; 0% DMSO, 100% Δ7-dafachronic acid;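 active means activation above the mean of all tested compounds plus 3 SD, cut at about 5.5% in these data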;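 further: 100% = response to 3 µM Δ7-dafachronic acid high control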
ssDAF12 agonist – S. stercoralis DAF-12 activation, primary screen; HEK293 ssDAF-12/GRIP1 lit1-tk-luc reporter, luminescence; % of 3 µM dafachronic acid response; activation, % at 6.8 µM; 1% of 370,000 active; AID 652126;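 active means activation above the mean over all tested compounds plus 3 SD, cut at about 0.9% in these data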;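 further: 0% = DMSO-only wells and 100% = 3 µM delta7-dafachronic acid wells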
AHR act – activates the human aryl hydrocarbon receptor; P35869; AHR-responsive luciferase reporter cells, luminescence; activation, % at 5 µM; 2.5% of 320,000 active; AID 2796; in the data active means activation above about 47%;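 further: 0% = vehicle wells and 100% = reference agonist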
DAX1 inh-1 – NR0B1 (DAX1) inhibition; P51843; HEK293 Gal4-DAX1 luciferase reporter, luminescence; inhibition, % at 6.75 µM; 0.99% of 340,000 active; AID 504766;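 active means inhibition above the mean over all tested compounds plus 3 SD, cut at about 4.2% in these data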;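 further: 0% = DAX1-transfected cells with DMSO and 100% = empty-vector control cells with DMSO; inhibition shows as a rise in luminescence from relieved DAX1 repression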
Target sequence (P51843 207-470 limits assumed): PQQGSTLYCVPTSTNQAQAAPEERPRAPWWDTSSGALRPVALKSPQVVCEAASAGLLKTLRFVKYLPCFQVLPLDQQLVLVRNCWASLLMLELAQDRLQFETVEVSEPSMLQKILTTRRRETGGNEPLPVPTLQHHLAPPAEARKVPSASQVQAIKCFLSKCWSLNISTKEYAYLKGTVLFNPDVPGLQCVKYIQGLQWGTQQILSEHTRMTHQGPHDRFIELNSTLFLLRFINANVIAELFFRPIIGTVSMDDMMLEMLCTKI
DAX1 inh-2 – inhibitors of DAX1 repression of SF-1 activated StAR promoter | 1.1% of 370,000 active | inhibition, % at 6.8 µM | HEK293T StAR-luciferase reporter, SF-1/DAX-1 repression relief;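 active means inhibition above the mean over all tested compounds plus 3 SD, cut at about 3.6% in these data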;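 further: 0% = DAX-1 cells with DMSO and 100% = cells lacking DAX-1 with DMSO; higher inhibition means more luminescence from relief of DAX-1 repression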
hgDAF12 agonist – hgDAF-12 agonism, primary luciferase screen | 1.8% of 370,000 active | activation, % at 6.8 µM | HEK293 GAL4-hgDAF12 UAS-luciferase reporter, agonist luminescence; normalized to butyrate control;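 active means activation above a cutoff set at the mean of all screened compounds plus 3 SD, cut at about 10% in these data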;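 further: 0% = DMSO wells and 100% = sodium butyrate wells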
AHR act confirm – confirmation of human aryl hydrocarbon receptor activators; human cells, AHR-responsive luciferase reporter, luminescence; activation, % at 9 µM; 87% of 2,300 active; shares compounds with AHR act; in the data active means activation above about 49%;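 further: HepG2 hepatoma cells carrying a DRE-driven firefly luciferase reporter; 0% = vehicle wells and 100% = reference agonist wells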
PXR act counter – PXR activation, counter-screen for AHR activators | AID 434939 | activation, % at 11.6 µM | cell-based PXR reporter, luciferase luminescence | 88% of 2,300 active | shares compounds with AHR act; in the data active means activation above about 11%;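 further: human hepatoma DPX-2 cells expressing full-length human PXR; 0% = DMSO and 100% = reference agonist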
Target sequence (O75469 whole entry, looked up): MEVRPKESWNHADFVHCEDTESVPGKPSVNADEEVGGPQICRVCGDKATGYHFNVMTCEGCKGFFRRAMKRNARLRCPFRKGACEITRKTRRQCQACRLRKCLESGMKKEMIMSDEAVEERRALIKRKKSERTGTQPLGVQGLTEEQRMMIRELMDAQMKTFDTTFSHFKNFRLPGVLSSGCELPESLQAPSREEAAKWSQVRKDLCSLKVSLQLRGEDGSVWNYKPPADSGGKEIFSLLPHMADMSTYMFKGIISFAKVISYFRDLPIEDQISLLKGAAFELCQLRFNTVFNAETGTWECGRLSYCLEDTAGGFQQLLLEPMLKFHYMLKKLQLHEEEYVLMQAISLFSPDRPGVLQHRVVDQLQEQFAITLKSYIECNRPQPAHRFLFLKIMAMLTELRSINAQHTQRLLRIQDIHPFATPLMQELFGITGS
An asterisk follows results filed as active; nt = no result given.

SMILES	hcDAF12 agonist	ssDAF12 agonist	AHR act	DAX1 inh-1	DAX1 inh-2	hgDAF12 agonist	others
CCOP(=O)(OCC)C1(O)C(=O)Nc2ccc(Br)cc21 (centres undefined)	-1.1	0.1	25.3	0.5	-0.9	-2.3
CCN1C[C@]2(C)CC[C@H](O)[C@]34C1[C@H](C[C@H]23)[C@@]1(O)C[C@H](OC)[C@H]2C[C@@H]4[C@@H]1C2O (some centres undefined)	0.1	-0.4	-3.0	0.2	0.3	0.4
COc1ccc2c(c1)C(NC(C)=O)CCc1cc(OC)c(OC)c(OC)c1-2 (centres undefined)	0.3	-0.1	nt	1.5	3.9*	-2.8
CCOC(=O)c1c(C)n(Cc2ccco2)c2c1cc(O)c1ccccc12	4.2	-0.1	51.3*	1.8	-0.7	0.8
O=C1NC(=S)N(C2CC2)C(=O)/C1=C/c1ccc2c(c1)CCN2CCCCl	3.8	0.6	12.5	-0.2	-1.2	6.1
COc1cc(/C=C/[N+](=O)[O-])ccc1OC(=O)c1cccnc1	4.7	1.3*	nt	0.5	-0.2	-1.6
CCn1c(=O)cc(OCC(=O)N2CCN(Cc3ccc4c(c3)OCO4)CC2)c2ccccc21	-0.7	-2.0	54.9*	0.7	0.4	-2.8
Clc1ccc(C(c2ccc(Cl)cc2)n2cc[n+](CC(OCc3ccc(Cl)cc3Cl)c3ccc(Cl)cc3Cl)c2)cc1 (centres undefined)	-1.6	-1.7	0.0	-0.2	-3.5	-1.8
CCC(C)N1C(=O)/C(=C\c2ccc(N3CCCCCC3)cc2)C(=O)NC1=S (centres undefined)	-0.1	5.5*	-0.5	-1.4	-2.2	0.7
CC(=O)C1=C(C)OC2=C(C(=O)CCC2)[C@@]12C(=O)N(C)c1ccccc12	-0.7	-1.0	nt	nt	-0.6	0.5
Cc1ccc(OCCOc2cccc(C=C3C(=O)NC(=O)NC3=O)c2)c(C)c1	4.4	1.4*	-6.0	-3.7	2.5	11.4*
N#CC[N+]1(CCCNP2(=O)C=C(c3ccccc3)OC(c3ccccc3)=C2)CCOCC1	-1.4	-1.1	0.1	6.2*	0.6	-1.3
CC(C)OC(=O)c1c(N)n(Cc2ccco2)c2nc3ccccc3nc12	-1.0	-1.4	41.2	-1.4	-0.6	-0.7
CCN1C(=O)/C(=C/c2ccc3c(c2)CCN3CCCCl)C(=O)NC1=S	3.0	1.7*	9.6	-0.1	-0.6	2.2
Cc1cccc(C(=O)NC(Oc2ccccc2)C(Cl)(Cl)Cl)c1 (centres undefined)	-0.9	-1.6	50.2*	0.3	-0.3	0.2
O=C(CNCc1c(F)cccc1F)N1CCC2(CC1)OCCO2	3.0	0.7	nt	nt	3.1	9.9
COC1=C[C@@H]2C3=C([C@@H]2C1=O)[C@@H](NC(C)=O)CCc1cc(OC)c(OC)c(OC)c13	-2.1	-1.2	-0.1	-0.8	0.4	2.5
Cc1c(N=Nc2c(O)n(-c3ccc(Br)cc3)c(=O)[nH]c2=O)c(=O)n(-c2ccccc2)n1C	-0.5	-0.8	3.4	2.4	0.5	-2.3
COc1ccc(OC)c(CC(=O)O)c1	-0.9	-0.8	2.4	-0.4	-0.5	-0.1
CC(N)Cc1c[nH]c2ccc(O)cc12 (centres undefined)	0.5	-0.8	nt	-0.6	0.4	5.2
C=C1C[C@]2(O)[C@@]3(C)CCC(=O)C(C)(C)C3=C(O)C(=O)[C@@]2(C)[C@@H]2C(=O)O[C@@](C)(C(=O)OC)C(=O)[C@@]12C	-0.2	-0.5	4.1	5.0*	2.5	7.4
c1ccc2cc(C3N4CCCN34)ccc2c1 (centres undefined)	0.1	-0.9	26.3	1.4	0.3	6.6
CCS(=O)(=O)Nc1cccc(C(=C2CCCCC2)c2cnc[nH]2)c1	-1.8	-1.3	57.9*	-1.1	1.2	-2.6
Cc1c(CC(=O)N2C[C@H]3C[C@@H](C2)c2cccc(=O)n2C3)c(=O)oc2cc(O)c(Cl)cc12	2.2	-1.1	1.6	3.3	1.3	-3.4
CC(=O)OC1CCC2(C)C(=CC(=O)C3C2CCC2(C)C(OC(C)=O)CCC32)C1 (centres undefined)	1.3	-0.6	nt	2.2	-0.2	0.9
SMILES	hcDAF12 agonist	ssDAF12 agonist	AHR act	DAX1 inh-1	DAX1 inh-2	hgDAF12 agonist	others
O=C1CN(C(=O)COC(=O)Cc2ccccc2)c2ccccc2N1	-0.7	-0.4	-0.7	4.4*	0.6	2.6
COCCOC(=O)c1c(N)n(Cc2ccco2)c2nc3ccccc3nc12	0.6	-0.9	82.0*	-0.9	-0.6	0.6	AHR act confirm=35.7;PXR act counter=91.5*
O=C(CF)NC(NC(=S)Nc1ccccc1O)C(Cl)(Cl)Cl (centres undefined)	2.9	-1.0	7.6	4.9*	-1.1	-1.4
O=C(c1ccc(F)cc1Cl)N1CCC2(CC1)OCCO2	-1.4	-1.4	0.9	-0.2	0.4	0.4
COc1cc(C2c3cc4c(c(O)c3CC3COC(=O)C32)OCO4)cc(OC)c1OC (centres undefined)	-0.5	-0.1	nt	0.6	3.4	-6.7
Nc1ccc2c(c1)oc1ccccc12	1.9	-0.9	8.9	1.2	2.0	11.2*
Cc1ccc(C(=O)C2CN3CCC2CC3)cc1 (centres undefined)	-1.6	-1.0	1.2	3.8	0.1	1.4
CC(C)C[C@H]1N=C(c2ccccc2)c2ccccc2N(CC(=O)NC(C)(C)C)C1=O	-1.5	-1.6	nt	nt	0.3	-1.6
Cc1ccc(N2C(=O)NC(=O)/C(=C/c3ccc(OC(=O)c4cccs4)cc3)C2=O)cc1	-2.4	-0.8	-0.4	1.0	0.5	2.2
COc1cc2c(c(OC)c1OC)-c1ccc(O)c(=O)cc1C(NC(C)=O)CC2 (centres undefined)	1.4	-0.4	-0.6	6.4*	0.9	-4.8
CN(C)c1cccc2c(C#N)ccc(N(C)C)c12	0.7	-1.0	1.2	nt	0.5	-1.5
Clc1ccc(-c2nc3ccc(Cl)cn3c2CN2CCOCC2)cc1	-2.5	-1.1	62.1*	1.8	-0.6	2.1
O=Cc1cn(Cc2c(F)cccc2Cl)nc1-c1ccccc1	0.7	0.0	3.8	-0.1	0.5	1.0
Cc1cc(=O)n(-c2ccccc2)n1-c1ccccc1	-0.2	-0.3	-2.0	4.8*	0.8	-1.4
O=C(O)CCn1cc(C=C2C(=O)NC(=O)NC2=O)c(-c2cc3ccccc3oc2=O)n1	-0.1	-0.8	-2.8	-0.5	-0.1	-1.5
COc1cc(C(=O)O)cc(OC)c1OC	-2.4	-1.0	nt	8.4*	0.3	1.5
Cc1c(CCN)ccc2c1[nH]c1ccccc12	-0.5	-0.4	92.1*	0.5	0.2	-1.8	AHR act confirm=29.2;PXR act counter=13.3*
CC1(C)NC(=S)C(C)(C)N1N=O	-1.0	6.5*	nt	-0.1	0.9	0.1
COC(=O)C1=C(c2ccc(OC(F)(F)F)cc2)C[C@@H]2CC[C@H]1N2C(=O)NC(C)C	-3.2	-1.4	-1.2	-1.2	-0.5	-1.5
